SMILES strings stand for the structures. The whole screen tested about 1,400 compounds, of which about 210 (15%) were called active. Cut-off read from the data, not from the text of the source: active = inhibition mostly above about 39% (no sharp cut-off); inactive = mostly below about 34%. These entries were drawn from the full list.

Chain of Sentrin-specific protease 8 (Homo sapiens) (Q96LD8 whole entry, looked up): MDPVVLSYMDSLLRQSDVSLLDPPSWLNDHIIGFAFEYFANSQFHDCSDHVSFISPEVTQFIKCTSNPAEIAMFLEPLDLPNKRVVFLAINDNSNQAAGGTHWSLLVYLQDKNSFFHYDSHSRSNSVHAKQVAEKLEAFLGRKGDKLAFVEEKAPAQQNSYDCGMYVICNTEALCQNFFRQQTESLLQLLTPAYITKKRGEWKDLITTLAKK

The test addresses Sentrin-specific protease 8 (Homo sapiens) (UniProt Q96LD8). Briefly: retest of SENP8 deneddylase blockers – biochemical, Nedd8 protein substrate, single concentration, confirmation (AID 624319). Conditions: purified SENP8, Nedd8-AMC/pro-Nedd8 cleavage fluorescence, 30 min; at 25 µM; stronger effect = higher value.
With `Cc1ccc(C(=O)c2ccc(N3CCN(C)CC3)c([N+](=O)[O-])c2)cc1`, the inhibition (as a rule, the drop in the measured response relative to a control, in per cent) was 14.5% (inactive).

On to `O=C(COc1ccccc1)N1CCc2ccccc2C1`, for which the inhibition is 44.4% (active).

In the case of `O=[N+]([O-])c1ccc(N2CCSCC2)cc1O`, the inhibition is 22.9% (inactive).

On to `O=C(c1cccc(F)c1)N1CCN(c2ccc([N+](=O)[O-])c3cccnc23)CC1`, for which the inhibition was 16.9% (inactive).

`Cc1ccc(C(=O)N/C(=C/c2ccc(-c3cccc([N+](=O)[O-])c3)o2)C(=O)NCCCN(C)C)cc1`: the inhibition is 17.4% (inactive).

`Cc1nc(SCC(=O)c2ccccc2)c([N+](=O)[O-])[nH]1`: the inhibition was 10.2% (inactive).

As to `CCN1CCC2(CC1)N=C(c1ccc(F)cc1)C(=S)N2C(=O)c1ccc(C)cc1`, the inhibition was 54.5% (active).

As for `CCCCNCCS(=O)(=O)NCc1ccccc1`, the inhibition was 26.8% (inactive).

For the molecule `CCOc1cc(NC(=O)c2ccccc2C(=O)O)c(OCC)cc1NC(=O)c1ccccc1F`, the inhibition is -3.99% (inactive).

For the molecule `COC(=O)Cn1c2ccc(C)cc2c2nc(C)sc21`, the inhibition is 14.2% (inactive).

As for `Nn1cnnc1N/N=C/c1cc([N+](=O)[O-])c(Cl)cc1Cl`, the inhibition was 16.6% (inactive).

Regarding `CC1(C)C2CCC1(C)C(OC(=O)c1ccc(O)cc1)C2` (stereo unspecified), the inhibition is 18.1% (inactive).

As to `O=C1CC(c2ccccc2)=NN1c1ccc([N+](=O)[O-])cc1`, the inhibition was 46.5% (active).

As to `O=C(NC(=S)N1CCCCC1c1cccnc1)c1ccccc1` (stereo unspecified), the inhibition is 8.53% (inactive).

`Cc1ccc(NS(=O)(=O)c2ccc(N/N=C/c3ccccc3OCC(=O)O)c([N+](=O)[O-])c2)c(C)c1`: the inhibition was 29.4% (inactive).

Take `COC(=O)CCCC1=CC2=CC(=O)C(C)(OC(=O)c3cccs3)C(=O)C2=CN1CC(C)C` (stereo unspecified): the inhibition was 52.7% (active).

On to `O=P(O)(CP(=O)(c1ccccc1)c1ccccc1)c1ccccc1O`, for which the inhibition was 13.6% (inactive).

Take `O=C(OCC(=O)N1CCN(c2ccccc2)CC1)c1ccc([N+](=O)[O-])s1`: the inhibition was 57% (active).

As to `Cc1cc([N+](=O)[O-])c(NC2CCCCC2)c([N+](=O)[O-])c1`, the inhibition is 11% (inactive).

For `Cc1ccccc1NCC(=O)N/N=C\c1ccc([N+](=O)[O-])s1`, the inhibition is 31.1% (inactive).

Turning to `COc1ccc(Br)cc1/C=N/Nc1ccc(S(=O)(=O)Nc2ccccc2C(=O)O)cc1[N+](=O)[O-]`, the inhibition is 21.5% (inactive).

For the molecule `Cc1sc2ccccc2c1CNC[C@H]1O[C@@H](n2ccc(=O)[nH]c2=O)[C@H](O)[C@@H]1O`, the inhibition is 8.62% (inactive).

Take `O=c1[nH]c2ccccc2s1`: the inhibition was 1.69% (inactive).

As for `O=C(Nc1ccc(C(=O)O)c(O)c1)c1ccccc1`, the inhibition is 0.26% (inactive).

On to `CCOCCCn1c(NN)nc2ccccc2c1=O`, for which the inhibition was 0.12% (inactive).

For `Cc1cc(C)nc(N/N=C/c2ccc([N+](=O)[O-])o2)n1`, the inhibition was 22.3% (inactive).

These data come from PubChem BioAssay AID624319 (Sanford-Burnham Center for Chemical Genomics, 2012).
